Assay results from PubChem BioAssay (Tox21).
Inconclusive results are not listed. A call without a number means that no potency is given here. Activity calls are given as the source filed them. Calls come from the whole dose curve.

Assay: qHTS assay to identify small molecule agonists of the AP-1 signaling pathway - cell viability counter screen (AID 1159525); note: nearly all actives have a fitted effect of over 55% in size
Settings: ME-180 (cervical carcinoma) AP-1-bla cells viability, ATP luminescence, 5 h; series mostly up to 76.8 µM
Description: National Center for Advancing Translational Sciences [NCATS]
NIH Chemical Genomics Center [NCGC]
U.S. Environmental Protection Agency [EPA]
National Institutes of Environmental Health Sciences [NIEHS]
National Toxicology Program [NTP]
U.S. Food and Drug Administration [FDA]
Activator protein-1 (AP-1), a transcription factor, plays an important role in tumor genesis by regulating genes involved in cell proliferation, differentiation, apoptosis, and angiogenesis. AP-1 activity is induced by a complex network of signaling pathways that involves extracellular signals, such as growth factors. The AP-1 protein complex formed from c-Fos and c-Jun binding to the AP-1 response element results in transcriptional activation of genes containing such elements within their promoter.
Low molecular weight molecules have been discovered and developed to modulate various components of these signaling pathways, for example, MAP kinase inhibitors. However, many points of pathway modulation remain untested due to the lack of chemical probes making this signaling locus of general interest.
Using a beta-lactamase reporter-gene under control of the AP-1 response element, a cell-based assay [CellSensor(TM) AP-1-bla ME-180 developed by Invitrogen Corp.] was used to measure EGF-induced signaling. The Tox21 10K library compounds were measured for their ability to positively modulate the action of EC50 EGF on reporter gene activity. Compounds were screened in a 15-pt titration series in 1536-well format. The cytotoxicity of the Tox21 compound library against this cell line was tested in parallel by measuring the intra cellular ATP content in the same wells.
Tox21 Assay Protocol Summary:
2500 cells/5uL in Opti-MEM medium containing 0.5% dialyzed FBS, 0.1 mM NEAA, 1 mM sodium pyruvate and 10 mM HEPES was dispensed into 1536-well black wall/clear bottom plates using a Multidrop dispenser and cells were cultured at 37 degrees Celsius overnight. Next day 23 nL of compounds dissolved in DMSO, positive controls or DMSO were delivered to each well using a pin tool. The plates were incubated at 37 degrees Celsius for 5 hours. 1 uL of LiveBLAzerTM B/G FRET substrate (Solution A+B+C+D) was added to each well using a Flying Reagent Dispenser. After incubated at room temperature for 2.5 hours the plates were measured on an EnVision plate reader at Excitation 405nm, Emission1=460nm and Emission 2=530nm. The %Activity was determined from the ratio of 460nm/530nm.
After the plates were read for Beta-Lactamase assay on Envision; 3 ul Cell Titer Glo (Promega) was added to measure the cytotoxicity and the plates were then incubated at RT in dark for 30 min. The luminescence was read on ViewLux (Perkin Elmer, Shelton, CT) using 6 sec exposure. ViewLux data was expressed as relative luminescence units.
For primary data analysis, raw plate reads for each titration point were first normalized relative to […] EGF control (100%) and DMSO only wells (basal, 0%).
For primary data analysis for viability assay, raw plate reads for each titration point were first normalized Tetra n-octyl ammonium bromide control (-100%) and DMSO (control, 100%).

| Structure (SMILES) | Potency |
| --- | --- |
| CC(=O)O[C@H]1C[C@@H]2CC[C@@H]3[C@H](CC[C@@]4(C)[C@H]3C[C@H]([N+]3(C)CCCCC3)[C@@H]4OC(C)=O)[C@@]2(C)C[C@@H]1N1CCCCC1 | inactive |
| CC[C@H](C)[C@@H](C(=O)O)n1sc2ccccc2c1=O | inactive |
| CCCCCOC(=O)COc1cc(N2C(=O)C3=C(CCCC3)C2=O)c(F)cc1Cl | inactive |
| CC(C)(C)c1ccc(S)cc1 | inactive |
| CCCC(=O)OCC | inactive |
| CC(C)CCCCCCOC(=O)c1ccc(C(=O)OCCCCCCC(C)C)c(C(=O)OCCCCCCC(C)C)c1 | inactive |
| O=S1(=O)c2cccc3cccc(c23)N1CCCN1CCN(c2ccc(F)cc2)CC1 | inactive |
| CC(C)(C)c1cc(CCC(=O)OCC(COC(=O)CCc2cc(C(C)(C)C)c(O)c(C(C)(C)C)c2)(COC(=O)CCc2cc(C(C)(C)C)c(O)c(C(C)(C)C)c2)COC(=O)CCc2cc(C(C)(C)C)c(O)c(C(C)(C)C)c2)cc(C(C)(C)C)c1O | inactive |
| O=C1Nc2cc(Cl)ccc2Oc2ccccc21 | inactive |
| Cn1c(NCCN(CCO)CCCc2ccc([N+](=O)[O-])cc2)cc(=O)n(C)c1=O | inactive |
| Cc1ncsc1CCO | inactive |
| Oc1ccc(C(O)CNCCCCCCNCC(O)c2ccc(O)c(O)c2)cc1O (stereo not given) | inactive |
| Cc1ccccn1 | inactive |
| CC1=CC(=O)/C(=C(/C)O)C(=O)O1 | inactive |
| CC(C)(Oc1ccc(Cl)cc1)C(=O)OCCCOC(=O)C(C)(C)Oc1ccc(Cl)cc1 | inactive |
| CCCC(C)C | inactive |
| CCCCCCCCCC(=O)OCC | inactive |
| O=c1[nH]cnc2ccccc12 | inactive |
| CN(C)C/C=C(/c1ccc(Br)cc1)c1cccnc1 | inactive |
| C=CC(C)(CCC=C(C)C)OC(=O)c1ccccc1 (stereo not given) | inactive |

| Structure (SMILES) | Potency |
| --- | --- |
| Cc1ccc(C)o1 | inactive |
| O=C(NS(=O)(=O)/C=C/c1cccs1)c1ccc(F)cc1Br | inactive |
| O=C(O)/C=C/c1cnc[nH]1 | inactive |
| CC(=O)N(CC(=O)N(C)C)c1ccccc1 | inactive |
| CC(C)c1ccccc1C(C)C | inactive |
| Oc1ccc(O)c2c(O)cccc12 | inactive |
| CN(C)CC[C@@H](c1ccc(Br)cc1)c1ccccn1 | inactive |
| O=C(NN1CCCC1)NS(=O)(=O)c1ccc(Cl)cc1 | inactive |
| CCCCCOC(=O)c1ccc(O)cc1 | inactive |
| CCN(CC)C(C)CN1c2ccccc2Sc2ccccc21 (stereo not given) | inactive |
| CC(=O)[C@@]1(O)CC[C@H]2[C@@H]3C[C@H](C)C4=CC(=O)CC[C@]4(C)[C@H]3CC[C@@]21C | inactive |
| CCCc1ccccc1 | inactive |
| O=S1(=O)N=C(O)c2ccccc21 | inactive |
| CC(=O)/C=C/C1C(C)=CCCC1(C)C (stereo not given) | inactive |
| Cc1ccc(C(=O)C(C)CN2CCCCC2)cc1 (stereo not given) | inactive |
| CC[C@H](C)[C@H](N)C(=O)O | inactive |
| CN(c1nccc(=O)[nH]1)C1CCN(c2nc3ccccc3n2Cc2ccc(F)cc2)CC1 | inactive |
| OC(CCN1CCCCC1)(c1ccccc1)C1CCCCC1 (stereo not given) | inactive |
| O=[N+]([O-])c1cc[n+]([O-])cc1 | inactive |
| Nc1nc(N)c(-c2ccccc2)s1 | inactive |
